The text below walks through data of the supplement of paper PMC10515830.

Counter-ions that a name gives are not always drawn.

The test system of one test is Danio rerio larvae (5 dpf). As to the kind of experiment: difference in activity during first hour vs DMSO (percentage points); higher = more activity than DMSO. The following applies: 10 µM; exposure time 6 h. A digest of the protocol:
(§1)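 Wild-type 5 dpf zebrafish larvae in 96-well plates were given 100 µL egg water containing library compound at 10 µM final for 6 h. After 3 h of exposure, plates at 28.5 ℃ were photographed every 6 s during a 3-h programme of moving lines and 100 ms, 400Hz tones. Z-LaP Tracker (a DeepLabCut model) quantified each behaviour, averaged over 48 larvae per compound. Values are the compound mean minus the DMSO-vehicle control, in percentage points.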
On to `C[C@@H](O)[C@H]1C(=O)N2C(C(=O)O)=C(S[C@@H]3CN[C@H](CNS(N)(=O)=O)C3)[C@H](C)[C@H]12` [Doripenem (hydrate)], for which the “difference in activity during first hour” value was 18.4.

As for `Cc1cc(NS(=O)(=O)c2ccc(N)cc2)no1` [Sulfamethoxazole], the “difference in activity during first hour” value came out at 9.59.

Consider `CC(C)OC(=O)C(C)(C)Oc1ccc(C(=O)c2ccc(Cl)cc2)cc1` [Fenofibrate], for which the “difference in activity during first hour” value turned out to be 45.6.

With `CCNC(=O)CCC/C=C\C[C@@H]1[C@@H](/C=C/[C@@H](O)CCc2ccccc2)[C@H](O)C[C@@H]1O` [17-phenyl trinor Prostaglandin F2α ethyl amide], the “difference in activity during first hour” value was determined as 14.8.

As for `CC[C@H]1OC(=O)[C@H](C)[C@@H](O[C@H]2C[C@@](C)(OC)[C@@H](O)[C@H](C)O2)[C@H](C)[C@@H](O[C@@H]2O[C@H](C)C[C@H](N(C)C)[C@H]2O)[C@](C)(O)C[C@@H](C)CN(C)[C@H](C)[C@@H](O)[C@]1(C)O` [Azithromycin], the “difference in activity during first hour” value was -4.37.

As to `Cc1nc(-c2ccc(OCC(C)C)c(C#N)c2)sc1C(=O)O` [Febuxostat], the “difference in activity during first hour” value is -3.02.

Take `CC(=O)O[C@]1(C(C)=O)CC[C@H]2[C@@H]3C=C(C)C4=CC(=O)CC[C@]4(C)[C@H]3CC[C@@]21C` [Megestryl Acetate]: the “difference in activity during first hour” value was determined as 4.4.

In the case of `NC(=O)[C@@H]1CC[C@@H]2CN1C(=O)N2OS(=O)(=O)O` [Avibactam (sodium salt)], the “difference in activity during first hour” value is 5.58.

For `CC[C@@H](CO)NCCN[C@@H](CC)CO` [Ethambutol (hydrochloride)], the “difference in activity during first hour” value was found to be 7.

As to `CO[C@H]1/C=C/O[C@@]2(C)Oc3c(C)c(O)c4c(O)c(c5c(nc6cc(C)ccn65)c4c3C2=O)NC(=O)/C(C)=C\C=C\[C@H](C)[C@H](O)[C@@H](C)[C@@H](O)[C@@H](C)[C@H](OC(C)=O)[C@@H]1C` [Rifaximin], the “difference in activity during first hour” value was 13.2.

The test system of the next test is Danio rerio larvae (5 dpf). Briefly: difference in habituation to acoustic stimuli vs DMSO (percentage points); higher = more habituation than DMSO. The settings on record: 10 µM; exposure time 6 h. The essentials: as §1
For `COc1nc(N)nc2c1ncn2[C@@H]1O[C@H](CO)[C@@H](O)[C@@H]1O` [Nelarabine], the “difference in habituation to acoustic stimuli” value (“difference in habituation” below) was -0.162.

For `CC[C@]1(O)C[C@@H]2CN(CCc3c([nH]c4ccccc34)[C@@](C(=O)OC)(c3cc4c(cc3OC)N(C)[C@H]3[C@@](O)(C(=O)OC)[C@H](OC(C)=O)[C@]5(CC)C=CCN6CC[C@]43[C@@H]65)C2)C1` [Vinblastine (sulfate)], the “difference in habituation” value was -2.13.

Take `CN1CCC(=C2c3ccccc3CCn3c(C=O)cnc32)CC1` [Alcaftadine]: the “difference in habituation” value is -3.

Turning to `Cc1nnc(C(C)C)n1C1C[C@H]2CC[C@@H](C1)N2CC[C@H](NC(=O)C1CCC(F)(F)CC1)c1ccccc1` (stereo in doubt) [Maraviroc], the “difference in habituation” value was -1.89.

As for `C[C@]12C=CC(=O)N[C@@H]1CC[C@@H]1[C@@H]2CC[C@]2(C)[C@@H](C(=O)Nc3cc(C(F)(F)F)ccc3C(F)(F)F)CC[C@@H]12` [Dutasteride], the “difference in habituation” value was -8.39.

As for `CCC(=O)O[C@]1(C(=O)SCF)[C@H](C)C[C@H]2[C@@H]3C[C@H](F)C4=CC(=O)C=C[C@]4(C)[C@@]3(F)[C@@H](O)C[C@@]21C` [Fluticasone Propionate], the “difference in habituation” value came out at 1.17.

Take `Nc1ccn([C@@H]2O[C@H](CO)[C@@H](O)C2(F)F)c(=O)n1` [Gemcitabine]: the “difference in habituation” value was -1.87.

Regarding `CN(C)CCOC(c1ccccc1)c1ccccc1` [Diphenhydramine (hydrochloride)], the “difference in habituation” value is -3.37.

Take `CO[C@H]1/C=C/O[C@@]2(C)Oc3c(C)c(O)c4c(O)c(c(/C=N/N5CCN(C)CC5)c(O)c4c3C2=O)NC(=O)/C(C)=C\C=C\[C@H](C)[C@H](O)[C@@H](C)[C@@H](O)[C@@H](C)[C@H](OC(C)=O)[C@@H]1C` [Rifampicin]: the “difference in habituation” value was -1.68.

Regarding `S=c1nc[nH]c2nc[nH]c12` [6-Mercaptopurine (hydrate)], the “difference in habituation” value is -0.245.

Take `OC(c1cc(C(F)(F)F)nc2c(C(F)(F)F)cccc12)C1CCCCN1` (stereo not drawn) [Mefloquine (hydrochloride)]: the “difference in habituation” value was -0.417.

Take `Nc1nc2c(c(=O)[nH]1)N(C=O)C(CNc1ccc(C(=O)NC(CCC(=O)O)C(=O)O)cc1)CN2` (racemic) [DL-Folinic Acid (calcium salt)]: the “difference in habituation” value came out at 0.082.

Consider `CCOC(=O)c1ccc(C#Cc2ccc3c(c2)C(C)(C)CCS3)nc1` [Tazarotene], for which the “difference in habituation” value was -9.47.

Turning to `Nc1nc2c(ncn2COCCO)c(=O)[nH]1` [Acyclovir], the “difference in habituation” value is 8.37.

For `Cc1cc(/C=C/C#N)cc(C)c1Nc1ccnc(Nc2ccc(C#N)cc2)n1` [Rilpivirine], the “difference in habituation” value was -9.2.

For the compound `NCC[C@H](O)C(=O)N[C@@H]1C[C@H](N)[C@@H](O[C@H]2O[C@H](CN)[C@@H](O)[C@H](O)[C@H]2O)[C@H](O)[C@H]1O[C@H]1O[C@H](CO)[C@@H](O)[C@H](N)[C@H]1O` [Amikacin], the “difference in habituation” value is 2.17.

With `C[C@H](Cc1cc2c(c(C(N)=O)c1)N(CCCO)CC2)NCCOc1ccccc1OCC(F)(F)F` [Silodosin], the “difference in habituation” value is -5.47.

As to `O=C(c1ccc(F)c(F)c1Nc1ccc(I)cc1F)N1CC(O)([C@@H]2CCCCN2)C1` [Cobimetinib], the “difference in habituation” value worked out at 0.214.

As for `C[N+](C)(C)CC=O` [Betaine Aldehyde (chloride)], the “difference in habituation” value was -0.929.

For the compound `CCN(CC)CCNC(=O)c1c(C)[nH]c(/C=C2\C(=O)Nc3ccc(F)cc32)c1C` [Sunitinib (malate)], the “difference in habituation” value is 0.523.

For the compound `COc1ccc2c3c1O[C@H]1C[C@@H](O)C=C[C@@]31CCN(C)C2` [Galantamine], the “difference in habituation” value was -3.53.

Turning to `Cc1ccc(O)c([C@H](CCN(C(C)C)C(C)C)c2ccccc2)c1` [Tolterodine (tartrate)], the “difference in habituation” value was -5.38.

For the compound `COC(=O)C1=C(C)NC(C)=C(C(=O)OC(C)C)C1c1cccc2nonc12` (stereo not drawn) [Isradipine], the “difference in habituation” value is -7.82.

On to `CC=CC(=O)N(CC)c1ccccc1C` [Crotamiton], for which the “difference in habituation” value came out at 4.95.

Consider `CN(C)[C@@H]1C(O)=C(C(N)=O)C(=O)[C@@]2(O)C(O)=C3C(=O)c4c(O)cccc4[C@@](C)(O)[C@H]3C[C@@H]12` [Tetracycline (hydrochloride)], for which the “difference in habituation” value is -0.0493.

On to `O=C(O)Cc1ccccc1Nc1c(Cl)cccc1Cl` [Diclofenac (sodium salt)], for which the “difference in habituation” value was -5.15.

For the compound `COc1ccc([C@@H]2Sc3ccccc3N(CCN(C)C)C(=O)[C@@H]2OC(C)=O)cc1` [Diltiazem (hydrochloride)], the “difference in habituation” value was -8.44.

For the compound `O=C(NC[C@H]1CN(c2ccc(N3CCOCC3=O)cc2)C(=O)O1)c1ccc(Cl)s1` [Rivaroxaban], the “difference in habituation” value is -4.56.

For the compound `C[C@@H](O)[C@H]1C(=O)N2C(C(=O)O)=C(S[C@@H]3CN[C@H](CNS(N)(=O)=O)C3)[C@H](C)[C@H]12` [Doripenem (hydrate)], the “difference in habituation” value is -1.56.

Consider `Cc1cc(NS(=O)(=O)c2ccc(N)cc2)no1` [Sulfamethoxazole], for which the “difference in habituation” value was 3.04.

With `CC(C)OC(=O)C(C)(C)Oc1ccc(C(=O)c2ccc(Cl)cc2)cc1` [Fenofibrate], the “difference in habituation” value is -9.59.

As to `CCNC(=O)CCC/C=C\C[C@@H]1[C@@H](/C=C/[C@@H](O)CCc2ccccc2)[C@H](O)C[C@@H]1O` [17-phenyl trinor Prostaglandin F2α ethyl amide], the “difference in habituation” value was -0.264.

As to `CC[C@H]1OC(=O)[C@H](C)[C@@H](O[C@H]2C[C@@](C)(OC)[C@@H](O)[C@H](C)O2)[C@H](C)[C@@H](O[C@@H]2O[C@H](C)C[C@H](N(C)C)[C@H]2O)[C@](C)(O)C[C@@H](C)CN(C)[C@H](C)[C@@H](O)[C@]1(C)O` [Azithromycin], the “difference in habituation” value is -3.98.

As for `Cc1nc(-c2ccc(OCC(C)C)c(C#N)c2)sc1C(=O)O` [Febuxostat], the “difference in habituation” value worked out at 3.9.

Take `CC(=O)O[C@]1(C(C)=O)CC[C@H]2[C@@H]3C=C(C)C4=CC(=O)CC[C@]4(C)[C@H]3CC[C@@]21C` [Megestryl Acetate]: the “difference in habituation” value is -8.79.

With `NC(=O)[C@@H]1CC[C@@H]2CN1C(=O)N2OS(=O)(=O)O` [Avibactam (sodium salt)], the “difference in habituation” value was found to be 4.75.

`CC[C@@H](CO)NCCN[C@@H](CC)CO` [Ethambutol (hydrochloride)]: the “difference in habituation” value was determined as 4.16.

`CO[C@H]1/C=C/O[C@@]2(C)Oc3c(C)c(O)c4c(O)c(c5c(nc6cc(C)ccn65)c4c3C2=O)NC(=O)/C(C)=C\C=C\[C@H](C)[C@H](O)[C@@H](C)[C@@H](O)[C@@H](C)[C@H](OC(C)=O)[C@@H]1C` [Rifaximin]: the “difference in habituation” value came to 0.472.
